SW480 rereplic = DNA re-replication induction in SW480 cells; SW480 DNA re-replication, Hoechst DNA content imaging, 48 h; Potency, µM (highest dose often 46.1 µM), usual class: activators; 1.8% of 340,000 active; further: nearly all actives have a fitted effect of over 55% in size
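Treated cells incubate 48 hr (37 C, 5% CO2), are stained 40 min with Hoechst, and nuclear fluorescence is enumerated; a rise in nuclei with high DNA signal marks re-replication.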
MCF10A rerep = induces DNA re-replication in MCF 10a normal breast cells | Potency, µM (titrated, usually from 46.1 µM), hits mostly activators | 2.9% of 350,000 active | MCF 10A DNA re-replication, Hoechst nuclear intensity, 48 h; further: nearly all actives have a fitted effect of over 50% in size
HT1080NT lethal = kills 2HG-producing HT-1080-NT fibrosarcoma cells | HT-1080-NT fibrosarcoma viability, CellTiter-Glo ATP luminescence, 48 h | AID 686970 | 1.6% of 360,000 active | Potency, µM (highest dose often 46.1 µM), hits mostly cytotoxic;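 further: NT is the 2HG producing partner of a matched IDH1 knockdown line; nearly all actives have a fitted effect of over 55% in size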
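Viability of the 2HG-overproducing fibrosarcoma line after 48 hours of compound exposure at 37 degrees C was determined by luminescence with CellTiter-Glo, and concentration-effect curves were then fitted and categorized.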
KB-3-1 cytotox = KB-3-1 parental cell cytotoxicity | Potency, µM (series often up to 46.1 µM), actives largely listed as cytotoxic | 1.4% of 400,000 active | KB-3-1 viability, CellTiter-Glo ATP luminescence, 72 h; further: nearly all actives have a fitted effect of over 60% in size
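Screening of KB-3-1 cells (DMEM, 10% FBS, phenol-red free) ran from lowest to highest compound concentration; after 72 h at 37 °C viability was read luminescently and curves fitted.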
HT1080 IDH1KD tx = HT-1080 IDH1 knockdown cell toxicity (counter line) | Potency, µM (titrated, usually from 46.1 µM), usual class: cytotoxic | HT-1080 IDH1 knockdown viability, ATP luminescence, 48 h | 2% of 360,000 active
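CellTiter-Glo luminescence after 48 h compound exposure at 37 degrees C of IDH1-knockdown HT-1080 cells in 5% FBS RPMI. %Activity scaled between DMSO wells and cell-free media wells, with curves fitted and assigned curve classes.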
KB-V1 MDR tox = KB-V1 MDR subline cytotoxicity. KB-V1 MDR cells viability, CellTiter-Glo, 72 h. AID 1347076. 3.4% of 400,000 active. Potency, µM (titrated, usually from 46.1 µM), actives largely listed as cytotoxic; further: nearly all actives have a fitted effect of over 60% in size
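In this primary screen, KB-V1 cells overexpressing P-gp are incubated with library compounds (lowest to highest concentration) for 72 h at 37 degrees C before a luminescent ATP viability read.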
A number is an active result. Shown are actives, neighbours in structure and some others; about 8% of the full set was active somewhere. The call rests on the fitted dose curve; in most records, active means well fitted curve in the direction sought with a large enough effect; inconclusive means small, poorly fitted or top-dose-only effect, or another doubt; inactive means no such curve, though single readings can be large; an effect the other way counts as inactive or inconclusive.

Screening CCOC(=O)c1[nH]c(C)c(C(=O)OC)c1C returned SW480 rereplic inactive, MCF10A rerep inactive, HT1080NT lethal inactive, KB-3-1 cytotox inactive, HT1080 IDH1KD tx inactive and KB-V1 MDR tox inactive.
`O=c1[nH]c2ccccc2nc1/C=C/c1ccc(F)cc1` gave SW480 rereplic inconclusive, MCF10A rerep 6.51µM, HT1080NT lethal inactive, KB-3-1 cytotox inactive, HT1080 IDH1KD tx inactive and KB-V1 MDR tox inactive.
Screening COc1ccc(NC(=O)C2CC(c3ccc(OC)c(OC)c3)=NO2)cc1OC (stereo not given) returned SW480 rereplic inactive, MCF10A rerep inactive, HT1080NT lethal inactive, KB-3-1 cytotox inactive, HT1080 IDH1KD tx inactive and KB-V1 MDR tox inactive.
`Cc1ccc(S(=O)(=O)N2CCN(c3nc(C(N)=O)nc4ccccc34)CC2)cc1` gave HT1080NT lethal inactive and HT1080 IDH1KD tx inactive.
COc1cccc(CNc2ncnc3cc(Cl)ccc23)c1 was read as SW480 rereplic inconclusive, MCF10A rerep inconclusive, HT1080NT lethal inactive, KB-3-1 cytotox inactive, HT1080 IDH1KD tx inconclusive and KB-V1 MDR tox inconclusive.
CO[C@@H]1CN(C)C(=O)c2ccc(NC(=O)C3CCC3)cc2OC[C@H](C)N(CC2CCCCC2)C[C@H]1C was read as HT1080NT lethal inconclusive, KB-3-1 cytotox inactive, HT1080 IDH1KD tx inconclusive and KB-V1 MDR tox inconclusive.
Screening C(=Nc1cnc2ccccc2c1)c1ccncc1 returned KB-3-1 cytotox inconclusive and KB-V1 MDR tox inactive.
For O=C(c1c(F)cccc1F)N(Cc1cccs1)C1CCCC1 the results were SW480 rereplic inactive, MCF10A rerep inactive, HT1080NT lethal inactive, KB-3-1 cytotox inactive, HT1080 IDH1KD tx inactive and KB-V1 MDR tox inactive.
For COc1ccc(NC(=O)C2CC(c3cc(OC)c(OC)c(OC)c3)=NO2)cc1OC (stereo not given) the results were SW480 rereplic inactive, MCF10A rerep inactive, HT1080NT lethal inactive, KB-3-1 cytotox inactive, HT1080 IDH1KD tx inactive and KB-V1 MDR tox 13µM.
O=C(c1ccc2c(=O)n3c(nc2c1)CCCCC3)N1CCN(C(c2ccccc2)c2ccccc2)CC1 was read as SW480 rereplic inconclusive, MCF10A rerep inconclusive, HT1080NT lethal 18µM, KB-3-1 cytotox inconclusive, HT1080 IDH1KD tx 10µM and KB-V1 MDR tox inconclusive.
Cc1ccc(Cl)cc1NS(=O)(=O)c1cc2c(cc1Cl)CCC(=O)N2 was read as KB-3-1 cytotox inactive and KB-V1 MDR tox inactive.
Screening CCCCC(C)Sc1nc2c([nH]1)c(=S)n(C)c(=O)n2C (stereo not given) returned SW480 rereplic inactive, MCF10A rerep inconclusive, HT1080NT lethal inactive, KB-3-1 cytotox inconclusive, HT1080 IDH1KD tx inconclusive and KB-V1 MDR tox 4.1µM.
`COc1cc(C=C2C(=O)C=CC2=O)ccc1O` gave HT1080NT lethal 14.6µM, KB-3-1 cytotox 20.6µM, HT1080 IDH1KD tx 23.1µM and KB-V1 MDR tox inactive.
CC1CCC2(CC1)NC(=O)N(CC(=O)NCCc1c[nH]c3ccccc13)C2=O (stereo not given) was read as SW480 rereplic inactive, MCF10A rerep inconclusive, HT1080NT lethal inactive, KB-3-1 cytotox inactive, HT1080 IDH1KD tx inactive and KB-V1 MDR tox inactive.
`C[C@@H](NC(c1ccc(F)cc1)c1ccc2cccnc2c1O)c1ccccc1` (stereo not given in full) gave KB-3-1 cytotox inconclusive and KB-V1 MDR tox inactive.
For COC1=C(Nc2ccc(OC)cc2)C(=O)c2ccccc2C1=O the results were SW480 rereplic 23.1µM, MCF10A rerep inconclusive, HT1080NT lethal inactive, KB-3-1 cytotox inactive, HT1080 IDH1KD tx inactive and KB-V1 MDR tox inconclusive.
Screening Cc1ccc(NC(=O)CC2OC(=O)c3ccccc32)cc1S(=O)(=O)N1CCOCC1 (stereo not given) returned SW480 rereplic inactive, MCF10A rerep inactive, HT1080NT lethal inactive, KB-3-1 cytotox inactive, HT1080 IDH1KD tx inactive and KB-V1 MDR tox inactive.
Screening COc1ccc(S(=O)(=O)Nc2ccccc2C(=O)Nc2nc(-c3ccc(F)cc3)cs2)cc1OC returned SW480 rereplic inconclusive, MCF10A rerep inconclusive, HT1080NT lethal inconclusive, KB-3-1 cytotox inconclusive, HT1080 IDH1KD tx inconclusive and KB-V1 MDR tox 15µM.
CCOc1ccc(CCNC(=O)Cn2nc(CC)n3c(cc4ccccc43)c2=O)cc1 was read as KB-3-1 cytotox inactive and KB-V1 MDR tox inactive.

Assay outcomes from PubChem BioAssay.
